DT40 TDP1 no CPT: qHTS for Inhibitors of human tyrosyl-DNA phosphodiesterase 1 (TDP1): qHTS in cells in absence of CPT; hit rate 15% among 420,000; DT40 Tdp1-/- hTDP1 cells, no CPT, ATP luminescence, 48 h; Potency, µM (doses to about 46.2 µM), inactives show at the top dose activity change, negative = growth inhibition, most hits filed as inhibitors; further: potency means the concentration at half of the fitted maximal effect; nearly all actives have a fitted effect of over 55% in size
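No-CPT arm: Tdp1-/-;hTDP1 DT40 cells (400/well) plus compounds, incubated ≥48 hr at 37 °C. Readout CellTiter-Glo luminescence.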
HT1080 IDH1KD tx: toxicity to HT-1080 IDH1 knockdown cells (counter line). Potency, µM (highest dose often 46.1 µM), for the others: at the highest dose activity, negative = toxicity, actives largely listed as cytotoxic. HT-1080 IDH1 knockdown viability, ATP luminescence, 48 h. hit rate 2% among 360,000. AID 686971;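 further: potency means the concentration at half of the fitted maximal effect; 0% = DMSO wells and -100% = cell-free medium wells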
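In this qHTS, HT-1080 cells depleted of IDH1 are exposed for 48 h at 37 °C to compound titrations. Toxicity is scored from CellTiter-Glo luminescence, with DMSO as full viability and medium alone as none.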
HT1080-NT tox: kills 2HG-producing HT-1080-NT fibrosarcoma cells; HT-1080-NT fibrosarcoma viability, CellTiter-Glo ATP luminescence, 48 h; Potency, µM (highest dose often 46.1 µM), for the others: at the highest dose activity, negative = less viability, actives largely listed as cytotoxic; hit rate 1.6% among 360,000; AID 686970;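 further: NT is the 2HG producing partner of a matched IDH1 knockdown line; potency means the concentration at half of the fitted maximal effect; 0% = DMSO-treated cells and -100% = media-only wells without cells; nearly all actives have a fitted effect of over 55% in size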
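750 cells/well, RPMI + 5% FBS; 2 h settle, compound pin-transfer, 48 h at 37 degrees C. CellTiter-Glo 10 min RT, luminescence. Normalized to DMSO and media-only wells.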
TDP1 cell CPT: growth inhibition of DT40 Tdp1-/-;hTDP1 cells with camptothecin (screen for TDP1 inhibitors); chicken DT40 Tdp1-/-;hTDP1 cells + 20 nM CPT, ATP luminescence, 48 h; Potency, µM (top dose mostly 46.2 µM), without a hit: at the top dose activity change, negative = growth inhibition, usual class: inhibitors; hit rate 12% among 420,000; further: potency means the concentration at half of the fitted maximal effect; nearly all actives have a fitted effect of over 55% in size
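Chicken DT40 Tdp1-/- cells complemented with human TDP1, 400 cells/well, exposed to compounds plus 20 nM camptothecin for at least 48 h at 37 C; viability read as ATP content by CellTiter-Glo luminescence.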
IL-1B inflam inh: inhibitors of inflammasome signaling (IL-1 beta secretion); AID 743279; hit rate 4.7% among 360,000; activity change, % at 57.5 µM; THP-1 LPS/ATP IL-1B secretion, AlphaLISA, 16 h; active compounds read low; in the data active means activity change below about -50%; inconclusive means mostly about -30% to -49%
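THP-1 cells pretreated 1 hr with compounds (up to 57.5 uM final), then stimulated with LPS (250 ng/mL final) plus ATP (1.25 mM final); secreted IL-1B measured by AlphaLISA after 16 hr, decreased signal indicating inhibition.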
* = called active by the depositor; u = inconclusive; x = no result shown; [ ] = another dose, or the depositor's remark. This is a sample that favours compounds with a hit; in the whole collection about 19% have one here. Unless noted, the call rests on the fitted dose curve; in most records, active means well fitted curve in the direction sought with a large enough effect; inconclusive means small, poorly fitted or top-dose-only effect, or another doubt; inactive means no such curve, though single readings can be large; an effect the other way counts as inactive or inconclusive. Unless noted, on the % scale 0 is the no-effect control and ±100 the full control effect.

SMILES	DT40 TDP1 no CPT	HT1080 IDH1KD tx	HT1080-NT tox	TDP1 cell CPT	IL-1B inflam inh
Cc1ccc(NC(=O)c2c(C)nc3sc(C(=O)NC4CCCC4)c(N)c3c2-c2ccco2)c(C)c1	5.17µM*	7.2%	2.6%	2.91µM*	19.4
CCOc1ccc(-c2nc(SC(C(C)=O)C(=O)N(C)C)c3c(=O)n(C)c(=O)n(C)c3n2)cc1 (stereo not drawn)	-18.4%	x	x	-5.1%	x
CCCC(=O)Oc1ccccc1C1SCc2cc(C)c(C)cc2CS1	25.9µM*	u	-15.5%	18.4µM*	-22.3
C=CCN1C(=O)C(O)(CC(=O)c2ccco2)c2cc(Br)ccc21 (stereo not drawn)	5.17µM*	u	u	2.31µM*	64.2
O=C(OCc1cccc(F)c1)c1cc2ccccc2cc1O	-3.5%	6.5%	12.0%	9.2%	4.6
CN1C(=O)C(O)(C2OC(C)(C)CCC2=O)c2ccccc21 (stereo not drawn)	6.51µM*	3.7%	5.1%	8.2µM*	29.1
COCCNC(=S)N1CCN(Cc2cccc(OC)c2)CC1	8.9%	6.9%	2.3%	-20.4%	3.3
O=C(c1ccsc1)N1CCCC(N2CCN(c3cccc(C(F)(F)F)c3)CC2)C1 (stereo not drawn)	u	-1.0%	1.4%	u	-6.7
O=C(NCCN1CCCC1)c1ccc2c(c1)N(Cc1cccc(Cl)c1)C(=O)c1ccccc1S2(=O)=O	5.2%	u	-19.7%	u	-7.7
CCC1CN(CCNC(=O)c2ccc(N3CCOCC3)cc2)Cc2cc(OC)ccc2O1 (stereo not drawn)	-28.6%	x	x	-16.4%	x
CCCCC(=O)Nc1ccc(OCc2cc(=O)n3ccc(C)cc3n2)cc1	-25.1%	x	x	-25.1%	x
C/C(=N\NC(=S)Nc1cccc(C)c1)c1cccc(N)c1	0.92µM*	8.8%	9.1%	0.92µM*	10.9
N#Cc1c(/N=C/C=C/c2ccccc2)sc2c1CCCC2	-14.2%	-2.5%	-0.5%	u	u
CCOC(=O)N1CCN(S(=O)(=O)c2ccc(C(=O)Nc3ccc4c(c3)C(=O)NC4=O)cc2)CC1	-8.6%	3.2%	3.7%	-16.0%	14.7
Cc1ccsc1C(=O)NCCc1ccc(S(N)(=O)=O)cc1	-5.7%	-0.4%	-2.4%	5.8%	10.3
CCCN(CCC)CCCNC(=O)Cn1ncc2c3ccccc3n(Cc3ccccc3F)c2c1=O	23.1µM*	x	x	16.4µM*	x
O=C(COC(=O)/C=C/c1ccc(F)cc1)NCc1ccco1	4.6%	1.9%	6.2%	9.6%	-12.2
CCN1C(=O)C(O)(C2COC(C)(C)CC2=O)c2ccccc21 (stereo not drawn)	8.2µM*	25.0%	21.6%	13µM*	5.0
CC(=O)Nc1ccc(-c2ccc(NC(C)=O)cc2)cc1	14.8%	-9.3%	-13.0%	2.8%	-3.8
COc1ccc(C(=O)Nc2ccc(NC(=O)c3cccc(OC)c3)cn2)cc1	-16.2%	u	20.6µM*	u	16.7
OC[C@@H]1CN(Cc2cccnc2)C[C@H](n2cnc3c(NC4CCCC4)ncnc32)O1	-13.6%	6.2%	u	-11.7%	-6.2
Cc1ccc(CSc2nnc(-c3ccncc3)n2CC2CCCO2)cc1 (stereo not drawn)	-10.4%	3.6%	-1.3%	-19.1%	4.4
C(=C/c1nccc2c1[nH]c1ccccc12)/c1ccc2c(c1)OCO2	11.2µM*	16.4µM*	u	5.62µM*	-2.3
COc1ccc(NC(=O)C2C3C=CC4(O3)C2C(=O)N(CCN2CCCCC2C)C4C(=O)NC2CCCCC2)cc1 (stereo not drawn)	18.8%	-16.4%	-15.6%	0.2%	-18.5
Clc1cccc(CNc2cc(-c3ccccc3)nc3nncn23)c1	14.6µM*	x	x	14.6µM*	x
SMILES	DT40 TDP1 no CPT	HT1080 IDH1KD tx	HT1080-NT tox	TDP1 cell CPT	IL-1B inflam inh
COc1ccc(NC(=O)[C@@H]2O[C@H](CO)[C@H](O)[C@H](O)[C@H]2O)cc1F	4.2%	4.9%	-2.7%	8.0%	7.9
Cn1nnc2c(N3CCN(c4cccc(Cl)c4)CC3)ncnc21	4.11µM*	x	x	u	x
COc1ccc(C(=O)NC(=S)Nc2ccc(CN3CCOCC3)cc2)cc1Cl	16.4µM*	-1.0%	-3.5%	18.4µM*	-10.5
O=C(NCCc1ccccc1)C(=O)NCC(c1cccnc1)N1CCN(c2ccccc2F)CC1 (stereo not drawn)	u	x	x	20.6µM*	x
COc1cccc(CN2CC(C(=O)N(C)CCCC3CCCC3)CCC2=O)c1 (stereo not drawn)	u	-13.3%	13.1%	u	-13.0
COCCn1c(=O)c2cc3c(=O)n(CCOC)c(=O)c3cc2c1=O	-4.8%	0.1%	1.9%	-0.7%	22.5
COc1ccc(-c2cc(=O)c3c(OC)c(OC)c(OC)c(OC)c3o2)cc1	16.4µM*	8.1%	1.2%	23.1µM*	u
CN(C)CCNc1nc2sc3c(c2c(=O)n1Cc1ccccc1)CCCCC3	u	-16.8%	-3.8%	u	-95.7*
CCOC(=O)N1CCC(Nc2cc(C)nc3c(-c4ccccc4OC)c(C)nn23)CC1	9.2µM*	-16.5%	-5.8%	5.8µM*	-11.7
O=C(C[C@@H]1C/C=C\CC[C@H](Cc2ccc(F)cc2)C(=O)OC[C@@H]2CCCN2C1=O)N[C@H](CO)Cc1ccccc1	5.17µM*	-2.3%	-2.5%	6.51µM*	-12.9
O=C1CCN(CCc2ccccc2)CCN1[C@H](CSc1ccccc1)c1ccccc1	11.2µM*	2.7%	-8.5%	11.2µM*	25.1
C[C@H]1CN=C(Nc2ccccc2)N1CC1CCCCCC1	13µM*	8.1%	1.0%	18.4µM*	-23.9
O=C(NCC(=O)N(Cc1cccs1)C(C(=O)NC1CCCC1)c1ccco1)c1cccs1 (stereo not drawn)	-6.9%	16.0%	9.2%	-19.0%	-11.0
N=c1c(S(=O)(=O)c2ccc(Cl)cc2)cc2c(=O)n3ccccc3nc2n1Cc1ccco1	u	-15.9%	-3.0%	u	-12.5
O=C(N/N=C/c1ccc([N+](=O)[O-])o1)c1cc(-c2ccc(-c3ccccc3)cc2)nc2ccccc12	0.461µM*	u	u	4.11µM*	-8.1
Cc1ccc(OCC2Cn3c(nc4c3c(=O)[nH]c(=O)n4C)O2)cc1C (stereo not drawn)	10.3µM*	-11.5%	0.9%	u	26.9
CCOC(=O)CCN(C(=O)Nc1ccccc1)C1CCCCC1	-8.3%	-3.4%	-5.5%	3.0%	-6.1

Compound activity from PubChem.
